In the supplement of paper PMC13380429:

System: Vero E6 infected with SARS-CoV-2
Assay: inhibition of SARS-CoV-2 cytopathic effect; higher = more antiviral protection, active = above 15
Conditions: 48 h

Measured: inhibition of SARS-CoV-2 cytopathic effect

CC(C)Oc1ccc(-c2nn([C@@H](C)c3oc4ccc(F)cc4c(=O)c3-c3cccc(F)c3)c3ncnc(N)c23)cc1F
inactive: 1 nM 1.54% | 8.33 nM 2.74% | 100 nM 0.14% | 833.33 nM 0.53% | 10000 nM -3.52%

CCN1C[C@H](C)n2c(c(O)c3c(=O)n(Cc4ccc(F)c(Cl)c4)nc(C(=O)NC)c32)C1=O
inactive: 1 nM -0.8% | 8.33 nM 0.13% | 100 nM -1.06% | 833.33 nM 0.69% | 10000 nM -2.34%

CCCCCCCCCCC(=O)O[C@H]1CC[C@H]2[C@@H]3CCC4=CC(=O)CC[C@]4(C)[C@H]3CC[C@]12C [Testosterone (undecanoate)]
inactive: 1 nM 1.81% | 8.33 nM 0.82% | 100 nM 0.37% | 833.33 nM 0.31% | 10000 nM 0.21%

O=C(O)[C@H](Cc1c[nH]c2ccccc12)N1C(=O)c2ccccc2C1=O
inactive: 1 nM 2.9% | 8.33 nM 3.8% | 100 nM -0.51% | 833.33 nM -0.14% | 10000 nM 0.14%

COc1cc(OC)c(/C=C2/C(=O)Nc3ccccc32)c(OC)c1
inactive: 1 nM 2.03% | 8.33 nM 1.86% | 100 nM 2.55% | 833.33 nM 1.29% | 10000 nM -1.88%

Oc1c(I)cc(Cl)c2cccnc12 [clioquinol]
inactive: 1 nM -4.79% | 8.33 nM -6.61% | 100 nM -4.78% | 833.33 nM -5.93% | 10000 nM -9.21%

O=c1c(-c2ccc(O)cc2)coc2cc(O)ccc12 [daidzein]
inactive: 1 nM 0.46% | 8.33 nM 0.3% | 100 nM 0.05% | 833.33 nM -0.66% | 10000 nM -1.03%

O=C(O)CNC(=O)C1C(=O)N(C2CCCCC2)C(=O)N(C2CCCCC2)C1=O [daprodustat]
inactive: 1 nM -0.26% | 8.33 nM 1.23% | 100 nM 2.21% | 833.33 nM 2.38% | 10000 nM -0.29%

c1nc2c(NC3CCCCC3)nc(Nc3ccc(N4CCOCC4)cc3)nc2[nH]1 [reversine]
inactive: 1 nM 3.13% | 8.33 nM 6.21% | 100 nM 1.52% | 833.33 nM -0.29% | 10000 nM -7.06%

O=C(O)[C@H](Cc1ccc(Nc2nccc3ccncc23)cc1)NC1=C(Br)C(=O)C12CCCCC2
inactive: 1 nM 0.12% | 8.33 nM 0.67% | 100 nM -0.71% | 833.33 nM -0.14% | 10000 nM 2.62%

Nc1nc2c(ncn2COC(CO)CO)c(=O)[nH]1 [ganciclovir]
inactive: 1 nM 0.29% | 8.33 nM 0.09% | 100 nM 2.75% | 833.33 nM -1.42% | 10000 nM -1.71%

CCCn1c(=O)[nH]c2nc(-c3ccc(S(=O)(=O)O)cc3)[nH]c2c1=O
inactive: 1 nM 0.98% | 8.33 nM -0.31% | 100 nM -0.83% | 833.33 nM 0.97% | 10000 nM 0.55%

O=C(NCCNCC(O)COc1ccc(O)cc1)N1CCOCC1 (stereo not given) [xamoterol]
inactive: 1 nM -2.07% | 8.33 nM -0.88% | 100 nM -0.13% | 833.33 nM 0.01% | 10000 nM 3.26%

CC(C)(C)NCC(O)c1cc(Cl)c(N)c(C(F)(F)F)c1 (stereo not given) [mabuterol]
inactive: 1 nM -0.03% | 8.33 nM -0.53% | 100 nM 3.86% | 833.33 nM -1.18% | 10000 nM -0.72%

CCCCCCCCCCCCCCCC=O [1-hexadecanal]
inactive: 1 nM 0.5% | 8.33 nM 2.85% | 100 nM -0.54% | 833.33 nM -0.08% | 10000 nM 1.56%

CCN(CC)CCOc1ccc(Cc2ccccc2)cc1
inactive: 1 nM -2.21% | 8.33 nM -0.5% | 100 nM -4.41% | 833.33 nM 0.19% | 10000 nM -0.76%

CCC(NC(C)C)C(O)c1ccc(O)c(O)c1 (stereo not given) [isoetharine]
inactive: 1 nM -0.44% | 8.33 nM 0.06% | 100 nM -2.12% | 833.33 nM -0.61% | 10000 nM 1.5%

CCCCCCCCCCC(CO)CCCCCCCC (stereo not given) [2-octyldodecan-1-ol]
inactive: 1 nM 1.79% | 8.33 nM -0.7% | 100 nM 0.48% | 833.33 nM 0.76% | 10000 nM 0.34%

COc1cc2c(cc1Cc1cccc(Cl)c1F)c(=O)c(C(=O)O)cn2[C@H](CO)C(C)C [elvitegravir]
inactive: 1 nM 2.45% | 8.33 nM 1.56% | 100 nM 1.54% | 833.33 nM 1.67% | 10000 nM -6.71%
